According to PubChem BioAssay (Tox21):
Values joined by “and” are separate entries in the source; they are usually repeats but may differ in a detail not shown here. Equal entries are not always repeated. Some compounds were tested as several samples or in several runs, with calls that do not always agree. Active and inactive are the calls of the source. Entries that show only a call come without a potency. Unless noted, calls come from the whole dose curve; as a rule, active = well fitted curve in the direction sought with a large enough effect in the repeat runs; inconclusive = weak or mixed curves; inactive = no such curve, though single readings can be large; an effect the other way counts as inactive or inconclusive.

What was measured:
[1] = qHTS assay to identify small molecule antagonists of the thyroid receptor (TR) signaling pathway - cell viability counter screen (AID 743064); note: nearly all actives have a fitted effect of over 50% in size; note: potency is the fitted concentration of half-maximal effect
Procedure, shortened: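 Counter screen for cytotoxicity: compound plus T3 (1 nM final) on GH3.TRE-Luc cells, 23.5 h at 37 °C, then fluorescence viability readout with CellTiter-Fluor.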

[2] = qHTS assay to identify small molecule antagonists of the estrogen receptor alpha (ER-alpha) signaling pathway - cell viability counter screen (AID 743074; calls by dose curve;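 note: HEK293 cells carrying ER-alpha-UAS-bla reporter stimulated with 17beta-estradiol; nearly all actives have a fitted effect of over 45% in size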; note: potency is the fitted concentration of half-maximal effect)
[3] = qHTS assay to identify small molecule antagonists of the estrogen receptor alpha (ER-alpha) signaling pathway using the BG1 cell line - cell viability counter screen (AID 743081);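 note: compound given together with 17beta-estradiol as the ER stimulus; nearly all actives have a fitted effect of over 45% in size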; note: potency is the fitted concentration of half-maximal effect
Aromatase (Homo sapiens) = Aromatase (Homo sapiens) (UniProt P11511); assay: qHTS assay to identify aromatase inhibitors (AID 743083); note: nearly all actives have a fitted effect of over 55% in size; note: potency is the fitted concentration of half-maximal effect
Chain of Aromatase (Homo sapiens) (P11511 whole entry, looked up): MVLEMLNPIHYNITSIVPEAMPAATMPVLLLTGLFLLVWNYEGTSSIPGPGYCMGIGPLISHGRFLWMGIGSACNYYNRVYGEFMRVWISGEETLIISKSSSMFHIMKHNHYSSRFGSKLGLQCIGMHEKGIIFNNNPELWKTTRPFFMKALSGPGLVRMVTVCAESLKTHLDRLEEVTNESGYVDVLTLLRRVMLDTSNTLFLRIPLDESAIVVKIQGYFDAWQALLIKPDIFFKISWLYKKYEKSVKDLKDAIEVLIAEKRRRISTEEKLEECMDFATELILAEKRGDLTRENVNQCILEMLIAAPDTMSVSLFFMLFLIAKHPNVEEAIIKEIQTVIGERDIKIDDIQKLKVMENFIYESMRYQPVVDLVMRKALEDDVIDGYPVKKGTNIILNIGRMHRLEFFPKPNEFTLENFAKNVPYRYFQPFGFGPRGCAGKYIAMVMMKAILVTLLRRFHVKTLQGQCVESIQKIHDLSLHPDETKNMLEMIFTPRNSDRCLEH

[4] = qHTS assay to identify aromatase inhibitors - cell viability counter screen (AID 743084);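 note: cells stimulated with testosterone during compound exposure; nearly all actives have a fitted effect of over 55% in size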; note: potency is the fitted concentration of half-maximal effect
[5] = biological target: Aryl hydrocarbon receptor (Homo sapiens) (UniProt P35869); assay: qHTS assay to identify small molecule that activate the aryl hydrocarbon receptor (AhR) signaling pathway (AID 743085); note: nearly all actives have a fitted effect of over 15% in size; note: potency is the fitted concentration of half-maximal effect;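 for activation: HG2L7.5c1 human HepG2 liver cells with stably integrated DRE-driven firefly reporter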
Chain of Aryl hydrocarbon receptor (Homo sapiens) (P35869 whole entry, looked up): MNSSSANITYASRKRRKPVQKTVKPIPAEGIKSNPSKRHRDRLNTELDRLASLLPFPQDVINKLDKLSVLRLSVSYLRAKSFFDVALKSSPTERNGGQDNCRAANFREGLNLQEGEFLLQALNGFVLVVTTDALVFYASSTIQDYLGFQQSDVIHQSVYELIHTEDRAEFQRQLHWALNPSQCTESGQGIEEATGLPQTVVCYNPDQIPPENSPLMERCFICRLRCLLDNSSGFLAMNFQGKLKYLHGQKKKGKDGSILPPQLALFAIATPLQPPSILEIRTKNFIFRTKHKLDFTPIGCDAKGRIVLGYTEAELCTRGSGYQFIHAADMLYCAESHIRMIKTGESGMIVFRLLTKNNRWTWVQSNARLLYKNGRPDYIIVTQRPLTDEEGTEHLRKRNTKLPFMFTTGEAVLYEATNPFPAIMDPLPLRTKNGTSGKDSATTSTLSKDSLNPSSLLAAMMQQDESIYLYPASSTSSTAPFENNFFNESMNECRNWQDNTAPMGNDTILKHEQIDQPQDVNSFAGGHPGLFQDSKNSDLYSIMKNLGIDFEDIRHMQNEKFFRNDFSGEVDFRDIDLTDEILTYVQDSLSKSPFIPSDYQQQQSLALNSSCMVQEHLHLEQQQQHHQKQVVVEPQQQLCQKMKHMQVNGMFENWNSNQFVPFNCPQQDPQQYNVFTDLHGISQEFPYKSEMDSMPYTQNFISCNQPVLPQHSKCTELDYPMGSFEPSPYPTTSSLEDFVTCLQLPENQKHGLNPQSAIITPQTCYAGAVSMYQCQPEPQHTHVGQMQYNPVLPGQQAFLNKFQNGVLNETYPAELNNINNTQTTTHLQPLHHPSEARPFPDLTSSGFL
Procedure, shortened: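 Measured in HG2L7.5c1 cells: CellTiter-Fluor signal (30 min incubation, 37C) for viability, then luciferase luminescence (30 min, room temperature). Compound contact time was 24 h at 37C, following a 5 h pre-incubation.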

[6] = qHTS assay to identify small molecule that activate the aryl hydrocarbon receptor (AhR) signaling pathway - cell viability counter screen (AID 743086); note: nearly all actives have a fitted effect of over 45% in size; note: potency is the fitted concentration of half-maximal effect
Procedure, shortened: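 HepG2-AhR-luc (HG2L7.5c1) cells, 4000/well, treated 24 h at 37 C with compound; viability measured as CellTiter-Fluor fluorescence after 30 min in the same wells as the luciferase read.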

[7] = qHTS assay to identify small molecule antagonists of the peroxisome proliferator-activated receptor gamma (PPARg) signaling pathway - cell viability counter screen (AID 743194); settings: Potency: co-treated with 50 nM rosiglitazone unless noted; note: nearly all actives have a fitted effect of over 55% in size
Procedure, shortened: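 Cytotoxicity counter screen in PPARg-bla HEK293H cells, same wells as reporter assay. Compounds plus 50 nM rosiglitazone (final) for 17 h at 37 C, then viability read by CellTiter-Glo luminescence.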

[8] = qHTS assay for small molecule agonists of the antioxidant response element (ARE) signaling pathway (AID 743202; active = well fitted activation curve with a large enough effect in the signal ratio in the repeat runs, not every such curve was filed as active; inconclusive = weak or mixed curves, or effect the other way; inactive = no such curve, though single readings can be large or run the other way; the % refers to the signal ratio; note: potency is the fitted concentration of half-maximal effect)
Procedure, shortened: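 ARE-bla HepG2 cells (beta-lactamase reporter under the antioxidant response element), plated 5 hours, then exposed to compounds 16 hours at 37 C. LiveBLAzer B/G FRET substrate added for 2 hours at room temperature; fluorescence intensity read.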

[9] = qHTS assay for small molecule activators of the heat shock response signaling pathway - cell viability counter screen (AID 743209); note: nearly all actives have a fitted effect of over 50% in size; note: potency is the fitted concentration of half-maximal effect
Procedure, shortened: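 Counter screen for cytotoxicity in HeLa HSE-bla reporter cells. Treatment was 5 h at 37 C; viability was detected by luminescent ATP assay (CellTiter-Glo) in the same wells as the beta-lactamase read.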

[10] = qHTS assay for small molecule activators of the heat shock response signaling pathway (AID 743210; active = well fitted activation curve with a large enough effect in the signal ratio in the repeat runs, with a control signal flat, not every such curve was filed as active; inconclusive = weak or mixed curves; the % refers to the signal ratio)
Procedure, shortened: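 HSE-bla HeLa cells (beta-lactamase reporter under heat shock response elements), plated overnight, then exposed to compounds 5 h at 37 C; LiveBLAzer B/G FRET substrate added, 2.5 h at room temperature, fluorescence intensity read.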

[11] = test system: thyroid hormone receptor (rat, GH3 cells); assay: qHTS assay to identify small molecule agonists of the thyroid receptor (TR) signaling pathway (AID 743066; calls by dose curve)
[12] = biological target: Estrogen receptor (Homo sapiens) (UniProt P03372); assay: qHTS assay to identify small molecule antagonists of the estrogen receptor alpha (ER-alpha) signaling pathway (AID 743069; active = well fitted curve in the direction sought with a large enough effect in the signal ratio in the repeat runs, not every such curve was filed as active; inconclusive = weak or mixed curves, or effect the other way; inactive = no such curve, though single readings can be large or run the other way; the % refers to the signal ratio)
Chain of Estrogen receptor (Homo sapiens) (P03372 whole entry, looked up): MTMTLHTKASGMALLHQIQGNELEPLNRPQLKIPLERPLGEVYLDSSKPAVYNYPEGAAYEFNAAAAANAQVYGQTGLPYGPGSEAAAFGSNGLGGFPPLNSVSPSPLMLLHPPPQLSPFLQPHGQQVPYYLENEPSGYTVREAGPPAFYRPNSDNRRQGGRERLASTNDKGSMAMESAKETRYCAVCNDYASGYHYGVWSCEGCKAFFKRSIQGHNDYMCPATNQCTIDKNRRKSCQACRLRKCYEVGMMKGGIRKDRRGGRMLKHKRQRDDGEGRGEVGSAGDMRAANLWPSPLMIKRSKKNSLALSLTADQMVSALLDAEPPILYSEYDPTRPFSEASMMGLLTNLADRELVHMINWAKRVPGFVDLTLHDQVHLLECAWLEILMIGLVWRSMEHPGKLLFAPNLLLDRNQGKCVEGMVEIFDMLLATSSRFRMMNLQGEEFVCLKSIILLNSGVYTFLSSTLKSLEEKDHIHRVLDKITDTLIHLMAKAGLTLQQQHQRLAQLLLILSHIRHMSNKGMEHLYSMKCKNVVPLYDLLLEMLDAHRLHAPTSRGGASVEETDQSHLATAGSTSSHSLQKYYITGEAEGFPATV
Procedure, shortened: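 HEK293 ER-alpha-UAS-bla GripTite cells, held overnight in 2% charcoal-stripped FBS, 5,000 cells/well, preincubated 4 h, then compound plus 17beta-estradiol for 18 h at 37C. Beta-lactamase read by LiveBLAzer B/G FRET substrate, 2 h at room temperature.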

[13] = biological target: Estrogen receptor (Homo sapiens) (UniProt P03372); assay: qHTS assay to identify small molecule agonists of the estrogen receptor alpha (ER-alpha) signaling pathway (AID 743075; calls by dose curve; note: potency is the fitted concentration of half-maximal effect)
[14] = biological target: Estrogen receptor (Homo sapiens) (UniProt P03372); assay: qHTS assay to identify small molecule agonists of the estrogen receptor alpha (ER-alpha) signaling pathway using the BG1 cell line (AID 743079); settings: BG1Luc4E2 cells, ERE-luciferase agonist, 22 h; activation: at 70.3 µM (top of the series) unless noted; note: nearly all actives have a fitted effect of over 20% in size; note: potency is the fitted concentration of half-maximal effect
[15] = qHTS assay to identify small molecule antagonists of the estrogen receptor alpha (ER-alpha) signaling pathway using the BG1 cell line (AID 743080; calls by dose curve;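 note: BG1 cells stimulated with 17beta-estradiol alongside compound; nearly all actives have a fitted effect of over 25% in size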)
Procedure, shortened: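 BG1-Luc-4E2 cells (endogenous full-length ER-alpha, 4xERE luciferase) hormone-starved 5 days in charcoal-stripped FBS, plated 4,000/well for 24 h, then compound plus 17beta-estradiol for 21.5 h at 37 C; ONE-Glo luminescence read.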

[16] = biological target: Peroxisome proliferator-activated receptor gamma (Homo sapiens) (UniProt P37231); assay: qHTS assay to identify small molecule agonists of the peroxisome proliferator-activated receptor gamma (PPARg) signaling pathway (AID 743094; active = well fitted activation curve with a large enough effect in the signal ratio in the repeat runs, not every such curve was filed as active; inconclusive = weak or mixed curves, or effect the other way; inactive = no such curve, though single readings can be large or run the other way; the % refers to the signal ratio)
Chain of Peroxisome proliferator-activated receptor gamma (Homo sapiens) (P37231 whole entry, looked up): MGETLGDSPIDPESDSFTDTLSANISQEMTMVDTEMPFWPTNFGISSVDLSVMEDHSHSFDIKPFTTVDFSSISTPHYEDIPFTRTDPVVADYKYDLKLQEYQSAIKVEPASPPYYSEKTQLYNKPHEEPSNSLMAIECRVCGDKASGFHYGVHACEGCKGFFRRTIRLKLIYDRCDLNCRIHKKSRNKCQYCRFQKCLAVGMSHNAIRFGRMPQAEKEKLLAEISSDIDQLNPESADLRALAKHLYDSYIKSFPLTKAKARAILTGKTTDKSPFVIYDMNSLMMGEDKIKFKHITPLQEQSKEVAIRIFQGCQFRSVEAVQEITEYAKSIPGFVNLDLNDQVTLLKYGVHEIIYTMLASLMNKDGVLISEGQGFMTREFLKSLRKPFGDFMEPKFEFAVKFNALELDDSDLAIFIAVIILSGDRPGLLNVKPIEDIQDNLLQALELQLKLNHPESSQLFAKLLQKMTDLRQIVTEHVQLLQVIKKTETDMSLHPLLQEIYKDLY
Procedure, shortened: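 Following 5 h plating at 37C, PPARg-bla HEK293H cells receive compound or DMSO for 17 h; fluorescence intensity is recorded after LiveBLAzer B/G loading for 1 h at room temperature.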

[17] = qHTS assay for small molecule agonists of the antioxidant response element (ARE) signaling pathway - cell viability counter screen (AID 743203; calls by dose curve; note: nearly all actives have a fitted effect of over 55% in size; note: potency is the fitted concentration of half-maximal effect)
Procedure, shortened: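 Compounds in DMSO were pinned onto ARE-bla HepG2 cells plated 5 hrs earlier at 2,000 cells/well. Sixteen hours later at 37C/5% CO2, CellTiter-Glo was added and luminescence measured after 30 min at room temperature.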

[18] = biological target: Peroxisome proliferator-activated receptor gamma (Homo sapiens) (UniProt P37231); assay: qHTS assay to identify small molecule antagonists of the peroxisome proliferator-activated receptor gamma (PPARg) signaling pathway (AID 743191; calls by dose curve; note: nearly all actives have a fitted effect of over 30% in size; note: potency is the fitted concentration of half-maximal effect)
Procedure, shortened: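 GeneBLAzer PPARg UAS-bla HEK293H cells, 5 h post-plating, exposed to compounds 17 h at 37C. LiveBLAzer B/G FRET substrate added for 1 h at room temperature; beta-lactamase reporter read by fluorescence intensity.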

[19] = qHTS assay to identify small molecule antagonists of the thyroid receptor (TR) signaling pathway (AID 743065); note: nearly all actives have a fitted effect of over 55% in size; note: potency is the fitted concentration of half-maximal effect
Procedure, shortened: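 GH3.TRE-Luc rat pituitary cells (two TREs driving luciferase) were dosed with compound, then stimulated with 1 nM T3 (final) for 23.5 h at 37 C. ONE-Glo luminescence was the read-out, with CellTiter-Fluor fluorescence as the cytotoxicity counter-screen.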

| SMILES | Potency [1] | Potency [2] | Potency [3] | Potency (Aromatase (Homo sapiens)) | Potency [4] | Potency [5] | Potency [6] | Potency [7] | Potency [8] | Potency [9] | Potency [10] | Potency [11] | Potency [12] | Potency [13] | Potency [14] | Potency [15] | Potency [16] | Potency [17] | Potency [18] | Potency [19] |
| --- | --- | --- | --- | --- | --- | --- | --- | --- | --- | --- | --- | --- | --- | --- | --- | --- | --- | --- | --- | --- |
| CC(C)(O)C#N | inactive | inactive | inactive | inactive | inactive | inactive | inactive | inactive | inactive | inactive | inactive | – | – | – | – | – | – | – | – | – |
| C[N+](C)(C)CC(=O)[O-] | inactive | inactive | inactive | inactive | inactive | inactive | inactive | inactive | inactive | inactive | – | inactive | inactive | inactive | inactive | inactive | inactive | inactive | – | – |
| CC1(C)C(C(=O)OC(C#N)c2cccc(Oc3ccccc3)c2)C1(C)C (stereo not given) | inactive | inactive | inactive | 48.9 µM (active) | inactive | inactive | inactive | inactive | inactive | inactive | inactive | inactive | inactive | inactive | – | inactive | inactive | inactive | inactive | – |
| CN(C)c1ccccc1 | inactive | – | inactive | – | – | – | inactive | – | inactive | inactive | inactive | inactive | – | – | – | – | – | – | – | inactive |
| CCOP(=O)(O)OCC (tested in a mixture with another compound) | inactive and 7.63 µM (active) | inactive and 27.3 µM (active) | inactive and 54 µM (active) | – | inactive and 24.1 µM (active) | – | inactive and 30.4 µM (active) | – | inactive | inactive | – | inactive | – | – | – | – | – | inactive and 17.1 µM (active) | – | – |
| c1ccc(C2CO2)cc1 (stereo not given) | inactive | inactive | inactive | inactive | inactive | inactive | inactive | – | inactive | inactive | inactive | – | – | – | – | – | inactive | inactive | inactive | – |
| Cc1cc(Cl)ccc1N=CN(C)C | inactive | inactive | inactive | inactive | inactive | inactive | inactive | inactive | inactive | inactive | – | – | – | – | – | – | inactive | – | – | – |
| N#CCCCCC#N | – | inactive | inactive | inactive | inactive | inactive | inactive | – | inactive | inactive | inactive | inactive | – | – | – | – | – | – | inactive | inactive |
| CCCCCCCC[N+](C)(CCCCCCCC)CCCCCCCC | inactive and 2.44 µM (active) and 6.11 µM (active) | 7.75 µM (active) and 27.6 µM (active) and 8.71 µM (active) | inactive and 13.7 µM (active) and 27.3 µM (active) | 15.3 µM (active) and 3.44 µM (active) and 15.4 µM (active) | 17.2 µM (active) and 4.86 µM (active) and 27.3 µM (active) | inactive | inactive and 24.3 µM (active) | – | – | 13.8 µM (active) and 4.37 µM (active) | – | inactive | – | – | – | – | – | 12.2 µM (active) and 19.4 µM (active) and 8.63 µM (active) | – | 1.37 µM (active) and 2.73 µM (active) |
| Cc1ccc(N=CN(C)C=Nc2ccc(C)cc2C)c(C)c1 | inactive and 48.5 µM (active) | inactive | inactive | inactive | inactive | inactive and 48.8 µM (active) | inactive | – | inactive | inactive | inactive | inactive | inactive | inactive | inactive | inactive | inactive | inactive | inactive | – |
| CC(C)(c1ccc(OCC2CO2)cc1)c1ccc(OCC2CO2)cc1 (stereo not given) | – | inactive | inactive | inactive | inactive | inactive | inactive | – | 61.1 µM (active) | inactive | – | inactive | inactive | inactive | inactive | inactive | – | inactive | – | 55.2 µM (active) and 54.5 µM (active) |
| COP(=S)(OC)SCn1nnc2ccccc2c1=O | inactive | inactive | inactive | 54.5 µM (active) | inactive | inactive | inactive | – | inactive | inactive | inactive | inactive | inactive | inactive | inactive | inactive | inactive | – | 49 µM (active) | – |
| O=C(O)c1nn(Cc2ccc(Cl)cc2Cl)c2ccccc12 | inactive | inactive | inactive | inactive | inactive | inactive | inactive | – | 54.1 µM (active) | inactive | inactive | inactive | inactive | 95.2 nM [inconclusive] (active) and inactive | 6.68 µM (active) and inactive | inactive | – | – | – | – |
